Data reported in paper PMC7862700, “An all-to-all approach to the identification of sequence-specific readers for epigenetic DNA modifications on cytosine”.

How the values were obtained:
Test in all cases: DAPPL (digital affinity profiling via proximity ligation, sequencing); 10 mM Tris-HCl pH 7.5, 50 mM NaCl, 1 mM DTT, 4% glycerol, room temperature, 30 min; GST-TFs on glutathione beads, 16-mer random dsDNA library, 0.1% formaldehyde crosslink after washing; high values mean tight binding
Conditions in all cases: protein: recombinant; tags: N-terminal GST; dsDNA, one strand shown
FEV = target: T1, FEV (Homo sapiens, UniProt Q99581 1-238)
T1 sequence: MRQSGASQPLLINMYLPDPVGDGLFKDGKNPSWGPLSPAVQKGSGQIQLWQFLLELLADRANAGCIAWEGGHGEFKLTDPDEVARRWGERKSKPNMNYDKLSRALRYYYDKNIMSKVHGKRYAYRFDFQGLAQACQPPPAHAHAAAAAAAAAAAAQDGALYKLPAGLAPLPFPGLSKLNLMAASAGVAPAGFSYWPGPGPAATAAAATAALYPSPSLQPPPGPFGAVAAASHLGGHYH
Summary of the method: (§1)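 Binding signal is given per hexamer as its read frequency for a factor divided by its frequency in the tag-only sample. GST-fused human transcription factors were expressed in yeast, captured on glutathione beads, barcoded with DNA and pooled with that sample, then incubated with 200 nmole of a 16-mer random double-stranded DNA library in Tris/NaCl/DTT/glycerol buffer for 30 min at room temperature. The pools were then washed, crosslinked, proximity-ligated, amplified by PCR and sequenced on an Illumina NextSeq500.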

ETV5 = ETV5 (Homo sapiens, UniProt P41161 1-510)
ETV5, sequence (P41161 whole entry): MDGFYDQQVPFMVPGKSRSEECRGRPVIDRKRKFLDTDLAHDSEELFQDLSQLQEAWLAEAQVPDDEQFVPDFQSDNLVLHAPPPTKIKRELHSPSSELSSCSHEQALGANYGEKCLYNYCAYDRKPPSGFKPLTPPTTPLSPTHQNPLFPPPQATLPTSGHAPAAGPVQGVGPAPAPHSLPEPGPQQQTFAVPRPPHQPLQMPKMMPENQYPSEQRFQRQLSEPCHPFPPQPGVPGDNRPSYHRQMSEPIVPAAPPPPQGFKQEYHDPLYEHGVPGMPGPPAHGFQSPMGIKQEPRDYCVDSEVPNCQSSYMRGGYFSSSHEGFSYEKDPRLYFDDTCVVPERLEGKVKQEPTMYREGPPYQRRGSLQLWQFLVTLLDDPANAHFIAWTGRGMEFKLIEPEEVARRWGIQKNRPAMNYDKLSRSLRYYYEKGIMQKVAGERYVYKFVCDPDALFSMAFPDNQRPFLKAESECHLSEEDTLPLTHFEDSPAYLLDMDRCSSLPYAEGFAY
Summary of the method: as §1

SPIC = target: T2, SPIC (Homo sapiens, UniProt Q8N5J4 1-248)
T2 sequence: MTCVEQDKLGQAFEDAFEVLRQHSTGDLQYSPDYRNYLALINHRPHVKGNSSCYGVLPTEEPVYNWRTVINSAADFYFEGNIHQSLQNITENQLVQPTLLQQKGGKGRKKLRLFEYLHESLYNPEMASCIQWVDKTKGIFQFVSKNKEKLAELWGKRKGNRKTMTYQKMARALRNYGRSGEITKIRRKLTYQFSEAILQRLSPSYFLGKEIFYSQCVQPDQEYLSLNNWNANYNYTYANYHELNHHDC
Summary of the method: as §1

ELF4 = ELF4 (Homo sapiens, UniProt Q99607 1-663)
ELF4, sequence (Q99607 whole entry): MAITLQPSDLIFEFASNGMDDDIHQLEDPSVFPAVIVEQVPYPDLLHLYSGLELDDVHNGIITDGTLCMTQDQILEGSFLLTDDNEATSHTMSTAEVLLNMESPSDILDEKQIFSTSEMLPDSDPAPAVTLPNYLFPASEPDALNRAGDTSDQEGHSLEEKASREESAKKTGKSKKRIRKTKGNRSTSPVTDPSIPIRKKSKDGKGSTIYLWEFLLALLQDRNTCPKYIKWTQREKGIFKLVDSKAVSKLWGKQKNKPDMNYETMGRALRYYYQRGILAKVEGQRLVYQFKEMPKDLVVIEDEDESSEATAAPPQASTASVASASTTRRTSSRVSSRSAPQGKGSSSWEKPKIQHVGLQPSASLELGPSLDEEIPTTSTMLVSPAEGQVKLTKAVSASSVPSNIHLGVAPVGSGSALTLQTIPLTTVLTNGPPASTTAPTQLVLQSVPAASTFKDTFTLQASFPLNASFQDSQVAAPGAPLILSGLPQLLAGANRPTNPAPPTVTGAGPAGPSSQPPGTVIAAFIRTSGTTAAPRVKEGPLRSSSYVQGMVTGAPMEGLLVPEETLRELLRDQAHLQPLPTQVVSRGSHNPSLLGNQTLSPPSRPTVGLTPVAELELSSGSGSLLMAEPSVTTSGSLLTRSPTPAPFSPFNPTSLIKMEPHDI
Summary of the method: as §1

ELK4 = target: T3, ELK4 (Homo sapiens, UniProt P28324-2 1-405)
T3 sequence: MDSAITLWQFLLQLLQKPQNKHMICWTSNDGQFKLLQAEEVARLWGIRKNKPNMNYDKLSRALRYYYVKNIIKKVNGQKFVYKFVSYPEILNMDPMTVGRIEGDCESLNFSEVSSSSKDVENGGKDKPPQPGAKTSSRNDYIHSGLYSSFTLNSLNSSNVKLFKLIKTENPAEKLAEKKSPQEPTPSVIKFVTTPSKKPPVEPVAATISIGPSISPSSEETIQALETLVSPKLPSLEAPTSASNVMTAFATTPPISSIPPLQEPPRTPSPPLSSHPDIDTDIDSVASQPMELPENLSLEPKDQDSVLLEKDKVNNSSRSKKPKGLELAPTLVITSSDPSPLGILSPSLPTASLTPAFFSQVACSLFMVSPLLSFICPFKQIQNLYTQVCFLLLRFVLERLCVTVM
Summary of the method: as §1

ETV2 = target: T4, ETV2 (Homo sapiens, UniProt O00321 1-342)
T4 sequence: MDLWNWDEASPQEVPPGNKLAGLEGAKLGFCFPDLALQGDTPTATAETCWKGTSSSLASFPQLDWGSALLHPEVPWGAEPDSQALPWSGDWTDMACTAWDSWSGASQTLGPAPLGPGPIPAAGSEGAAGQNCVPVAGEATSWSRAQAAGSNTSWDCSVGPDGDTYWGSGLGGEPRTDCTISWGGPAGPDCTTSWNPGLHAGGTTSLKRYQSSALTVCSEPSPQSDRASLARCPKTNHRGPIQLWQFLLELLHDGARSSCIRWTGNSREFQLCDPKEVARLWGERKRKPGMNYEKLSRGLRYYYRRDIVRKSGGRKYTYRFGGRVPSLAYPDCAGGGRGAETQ
Summary of the method: as §1

ELF3 = target: T5, ELF3 (Homo sapiens, UniProt P78545 1-371)
T5 sequence: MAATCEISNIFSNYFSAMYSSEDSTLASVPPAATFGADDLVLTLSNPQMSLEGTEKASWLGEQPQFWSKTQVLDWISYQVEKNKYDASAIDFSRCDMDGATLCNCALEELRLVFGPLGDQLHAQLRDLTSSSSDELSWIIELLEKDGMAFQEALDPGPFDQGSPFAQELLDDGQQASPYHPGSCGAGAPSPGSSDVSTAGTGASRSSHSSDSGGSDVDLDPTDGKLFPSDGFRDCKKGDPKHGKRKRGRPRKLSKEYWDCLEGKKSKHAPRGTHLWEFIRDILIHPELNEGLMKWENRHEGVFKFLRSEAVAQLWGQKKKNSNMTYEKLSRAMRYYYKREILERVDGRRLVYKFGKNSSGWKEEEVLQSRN
Summary of the method: as §1

ETV1 = ETV1 (Homo sapiens, UniProt P50549 1-477)
ETV1, sequence (P50549 whole entry): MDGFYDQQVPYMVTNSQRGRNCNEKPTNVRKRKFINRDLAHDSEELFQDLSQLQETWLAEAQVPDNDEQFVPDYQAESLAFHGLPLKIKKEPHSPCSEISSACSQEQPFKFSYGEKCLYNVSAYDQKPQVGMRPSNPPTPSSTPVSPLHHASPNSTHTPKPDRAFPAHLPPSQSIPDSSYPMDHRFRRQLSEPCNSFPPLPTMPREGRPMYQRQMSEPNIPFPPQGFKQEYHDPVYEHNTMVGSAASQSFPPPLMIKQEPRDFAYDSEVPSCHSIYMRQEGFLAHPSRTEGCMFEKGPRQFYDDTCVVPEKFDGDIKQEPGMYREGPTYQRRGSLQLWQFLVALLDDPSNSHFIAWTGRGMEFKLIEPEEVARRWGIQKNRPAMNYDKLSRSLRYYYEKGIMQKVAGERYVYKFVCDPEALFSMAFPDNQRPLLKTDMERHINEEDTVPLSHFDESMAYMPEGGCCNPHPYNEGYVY
Summary of the method: as §1

ERF = target: T6, ERF (Homo sapiens, UniProt P50548 1-548)
T6 sequence: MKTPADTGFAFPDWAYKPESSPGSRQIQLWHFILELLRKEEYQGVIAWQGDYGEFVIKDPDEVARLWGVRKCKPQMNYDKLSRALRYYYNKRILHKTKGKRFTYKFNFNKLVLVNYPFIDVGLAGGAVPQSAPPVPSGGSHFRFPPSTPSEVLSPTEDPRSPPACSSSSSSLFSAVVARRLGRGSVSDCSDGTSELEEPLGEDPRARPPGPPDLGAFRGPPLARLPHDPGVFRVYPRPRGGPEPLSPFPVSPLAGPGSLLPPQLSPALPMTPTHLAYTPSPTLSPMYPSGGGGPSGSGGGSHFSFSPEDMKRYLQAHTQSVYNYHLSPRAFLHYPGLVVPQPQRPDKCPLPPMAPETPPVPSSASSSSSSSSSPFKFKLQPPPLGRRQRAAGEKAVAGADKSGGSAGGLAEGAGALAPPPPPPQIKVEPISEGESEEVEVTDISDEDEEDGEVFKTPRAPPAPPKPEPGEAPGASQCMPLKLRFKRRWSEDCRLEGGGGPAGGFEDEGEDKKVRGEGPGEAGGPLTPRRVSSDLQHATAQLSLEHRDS
Summary of the method: as §1

ETV3L = target: T7, ETV3L (Homo sapiens, UniProt Q6ZN32 1-361)
T7 sequence: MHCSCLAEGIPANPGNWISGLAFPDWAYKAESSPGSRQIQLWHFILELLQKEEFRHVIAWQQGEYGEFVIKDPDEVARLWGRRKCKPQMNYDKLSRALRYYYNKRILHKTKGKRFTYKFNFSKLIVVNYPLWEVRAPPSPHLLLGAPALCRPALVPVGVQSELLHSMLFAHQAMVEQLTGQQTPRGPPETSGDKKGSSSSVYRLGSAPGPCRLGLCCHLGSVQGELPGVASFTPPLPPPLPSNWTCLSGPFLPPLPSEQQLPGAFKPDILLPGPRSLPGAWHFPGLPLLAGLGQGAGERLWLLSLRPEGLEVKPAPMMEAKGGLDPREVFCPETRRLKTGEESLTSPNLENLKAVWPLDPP
Summary of the method: as §1

ETS2 = target: T8, ETS2 (Homo sapiens, UniProt P15036 1-469)
T8 sequence: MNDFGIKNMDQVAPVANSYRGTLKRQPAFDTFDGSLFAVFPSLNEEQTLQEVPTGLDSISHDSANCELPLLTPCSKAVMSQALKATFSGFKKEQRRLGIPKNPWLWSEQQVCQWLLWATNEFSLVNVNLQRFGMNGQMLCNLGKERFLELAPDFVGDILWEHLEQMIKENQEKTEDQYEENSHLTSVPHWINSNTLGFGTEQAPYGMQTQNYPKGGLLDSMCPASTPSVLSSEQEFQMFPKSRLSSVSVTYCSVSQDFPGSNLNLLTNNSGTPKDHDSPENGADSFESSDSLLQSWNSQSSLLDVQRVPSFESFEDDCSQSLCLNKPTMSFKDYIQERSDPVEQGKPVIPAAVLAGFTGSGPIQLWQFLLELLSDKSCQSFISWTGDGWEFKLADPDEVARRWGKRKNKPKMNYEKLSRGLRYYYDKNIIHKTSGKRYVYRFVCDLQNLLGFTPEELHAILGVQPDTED
Summary of the method: as §1

SPDEF = target: T9, SPDEF (Homo sapiens, UniProt O95238 1-335)
T9 sequence: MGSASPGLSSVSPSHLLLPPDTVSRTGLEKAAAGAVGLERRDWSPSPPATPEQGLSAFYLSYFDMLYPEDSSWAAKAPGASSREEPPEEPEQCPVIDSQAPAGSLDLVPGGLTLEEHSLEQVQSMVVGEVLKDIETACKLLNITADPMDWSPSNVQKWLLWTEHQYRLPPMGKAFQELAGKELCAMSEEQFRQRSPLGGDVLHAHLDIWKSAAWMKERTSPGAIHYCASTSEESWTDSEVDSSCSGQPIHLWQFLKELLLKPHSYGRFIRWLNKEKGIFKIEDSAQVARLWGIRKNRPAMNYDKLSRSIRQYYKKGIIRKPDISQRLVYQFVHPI
Summary of the method: as §1

ETV7 = target: T10, ETV7 (Homo sapiens, UniProt Q9Y603 1-341)
T10 sequence: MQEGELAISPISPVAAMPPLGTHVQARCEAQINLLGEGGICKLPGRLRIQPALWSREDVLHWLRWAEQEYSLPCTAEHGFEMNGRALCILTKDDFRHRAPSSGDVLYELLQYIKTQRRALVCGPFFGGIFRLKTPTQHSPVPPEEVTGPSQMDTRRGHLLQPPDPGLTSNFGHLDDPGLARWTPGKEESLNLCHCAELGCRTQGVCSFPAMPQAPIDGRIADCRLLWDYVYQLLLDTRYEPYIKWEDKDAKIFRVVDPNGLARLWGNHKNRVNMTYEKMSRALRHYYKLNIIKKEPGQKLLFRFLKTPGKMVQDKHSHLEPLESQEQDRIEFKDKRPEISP
Summary of the method: as §1

ELF5 = target: T11, ELF5 (Homo sapiens, UniProt Q9UKW6-2 1-255)
T11 sequence: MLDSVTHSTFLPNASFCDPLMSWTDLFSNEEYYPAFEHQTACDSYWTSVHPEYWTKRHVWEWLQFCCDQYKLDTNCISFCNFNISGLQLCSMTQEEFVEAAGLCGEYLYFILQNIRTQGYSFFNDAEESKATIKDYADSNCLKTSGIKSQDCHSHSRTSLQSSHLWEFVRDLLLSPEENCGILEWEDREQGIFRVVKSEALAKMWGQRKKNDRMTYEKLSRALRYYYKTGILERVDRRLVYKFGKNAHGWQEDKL
Summary of the method: as §1

ETV3 = target: T12, ETV3 (Homo sapiens, UniProt P41162-2 1-143)
T12 sequence: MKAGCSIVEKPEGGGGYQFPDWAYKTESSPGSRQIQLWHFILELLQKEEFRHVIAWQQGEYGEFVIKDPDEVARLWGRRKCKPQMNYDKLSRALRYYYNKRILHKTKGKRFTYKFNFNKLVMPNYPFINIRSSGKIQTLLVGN
Summary of the method: as §1

ETV6 = ETV6 (Homo sapiens, UniProt P41212 1-452)
ETV6, sequence (P41212 whole entry): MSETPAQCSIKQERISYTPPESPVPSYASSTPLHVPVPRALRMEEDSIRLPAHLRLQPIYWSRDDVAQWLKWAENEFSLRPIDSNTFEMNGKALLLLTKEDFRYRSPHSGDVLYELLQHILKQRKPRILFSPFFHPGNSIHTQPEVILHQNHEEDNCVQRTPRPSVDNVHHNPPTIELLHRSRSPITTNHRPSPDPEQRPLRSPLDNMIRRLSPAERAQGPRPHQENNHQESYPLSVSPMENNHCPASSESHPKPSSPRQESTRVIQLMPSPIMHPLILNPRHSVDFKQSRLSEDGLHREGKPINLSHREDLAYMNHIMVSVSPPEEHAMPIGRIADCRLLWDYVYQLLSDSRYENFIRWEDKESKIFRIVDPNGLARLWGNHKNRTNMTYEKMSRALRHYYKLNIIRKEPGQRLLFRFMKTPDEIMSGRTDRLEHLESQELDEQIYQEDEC
Summary of the method: as §1

Sequence | binding signal (FEV) | binding signal (ETV5) | binding signal (SPIC) | binding signal (ELF4) | binding signal (ELK4) | binding signal (ETV2) | binding signal (ELF3) | binding signal (ETV1) | binding signal (ERF) | binding signal (ETV3L) | binding signal (ETS2) | binding signal (SPDEF) | binding signal (ETV7) | binding signal (ELF5) | binding signal (ETV3) | binding signal (ETV6)
CCGCGT | 1.13 fold enrichment (6-mer frequency, TF over GST control) | 1.12 fold enrichment (6-mer frequency, TF over GST control) | 1.12 fold enrichment (6-mer frequency, TF over GST control) | 1.18 fold enrichment (6-mer frequency, TF over GST control) | 1.24 fold enrichment (6-mer frequency, TF over GST control) | 1.4 fold enrichment (6-mer frequency, TF over GST control) | 1.16 fold enrichment (6-mer frequency, TF over GST control) | 1.13 fold enrichment (6-mer frequency, TF over GST control) | 1.08 fold enrichment (6-mer frequency, TF over GST control) | 1.11 fold enrichment (6-mer frequency, TF over GST control) | 1.13 fold enrichment (6-mer frequency, TF over GST control) | 1.12 fold enrichment (6-mer frequency, TF over GST control) | 1.21 fold enrichment (6-mer frequency, TF over GST control) | 1.27 fold enrichment (6-mer frequency, TF over GST control) | 1.13 fold enrichment (6-mer frequency, TF over GST control) | 1.16 fold enrichment (6-mer frequency, TF over GST control)
GCTACG | 1.16 fold enrichment (6-mer frequency, TF over GST control) | 1.14 fold enrichment (6-mer frequency, TF over GST control) | 1.12 fold enrichment (6-mer frequency, TF over GST control) | 1.14 fold enrichment (6-mer frequency, TF over GST control) | 1.41 fold enrichment (6-mer frequency, TF over GST control) | 1.1 fold enrichment (6-mer frequency, TF over GST control) | 1.19 fold enrichment (6-mer frequency, TF over GST control) | 1.25 fold enrichment (6-mer frequency, TF over GST control) | 1.29 fold enrichment (6-mer frequency, TF over GST control) | 1.16 fold enrichment (6-mer frequency, TF over GST control) | 1.11 fold enrichment (6-mer frequency, TF over GST control) | 1.04 fold enrichment (6-mer frequency, TF over GST control) | 1.23 fold enrichment (6-mer frequency, TF over GST control) | 1.1 fold enrichment (6-mer frequency, TF over GST control) | 1.05 fold enrichment (6-mer frequency, TF over GST control) | 1.23 fold enrichment (6-mer frequency, TF over GST control)
